{"source": "the supplement of paper PMC13380429", "note": "Values without a mark were called inactive."}
{"tested_on": "Vero E6 infected with SARS-CoV-2", "test": "SARS-CoV-2 infection rate relative to infected DMSO; higher = more infection, active = 60 or less", "settings": "24 h"}
{"smiles": "CC1(C)S[C@@H]2[C@H](N3C(=O)[C@@H](c4ccccc4)NC3(C)C)C(=O)N2[C@H]1C(=O)O", "note": "[hetacillin] (10 µM)", "SARS-CoV-2 infection rate": "96.5%"}
{"smiles": "CCCN[C@@H]1CCc2c(OC)cccc2[C@@H]1C", "note": "(10 µM)", "SARS-CoV-2 infection rate": "100%"}
{"smiles": "CCN(CC)Cc1cc(Nc2ccnc3cc(Cl)ccc23)ccc1O", "note": "[amodiaquine] (10 µM)", "SARS-CoV-2 infection rate": "17.5% (active)"}
{"smiles": "O=C(CC1NCCCC1O)Cn1cnc2cc(Br)c(Cl)cc2c1=O", "note": "(configuration not stated) [halofuginone] (0.833333 µM)", "SARS-CoV-2 infection rate": "99.5%"}
{"smiles": "NC(=O)N1C(=O)/C(=C(\\O)c2cccs2)c2cc(Cl)ccc21", "note": "[tenidap] (10 µM)", "SARS-CoV-2 infection rate": "91%"}
{"smiles": "CCCCCCCCCCCCCCCC[N+](C)(C)Cc1ccccc1", "note": "[benzyldimethylhexadecylammonium] (10 µM)", "SARS-CoV-2 infection rate": "80%"}
{"smiles": "Oc1cc(CNC(=S)/C=C/c2cc(O)c(O)c(Br)c2)cc(O)c1O", "note": "(0.833333 µM)", "SARS-CoV-2 infection rate": "104%"}
{"smiles": "NCC(O)c1ccc(O)cc1", "note": "(configuration not stated) [octopamine] (10 µM)", "SARS-CoV-2 infection rate": "114%"}
{"smiles": "Cc1cc(C#N)cc(C)c1Oc1nc(Nc2ccc(C#N)cc2)nc(N)c1Br", "note": "[etravirine] (10 µM)", "SARS-CoV-2 infection rate": "98%"}
{"smiles": "CNC[C@H](O)[C@@H](O)[C@H](O)[C@H](O)CO", "note": "[meglumine] (10 µM)", "SARS-CoV-2 infection rate": "104%"}
{"smiles": "Cc1c(S(=O)(=O)O)oc2c1C(=O)C(=O)c1c-2ccc2c1CCCC2(C)C", "note": "[sodium-tanshinone-II-A-sulfonate] (10 µM)", "SARS-CoV-2 infection rate": "110%"}
{"smiles": "CC[C@H](C)[C@H](N)C1=N[C@H](C(=O)N[C@@H](CC(C)C)C(=O)N[C@H](CCC(=O)[O-])C(=O)N[C@H](C(=O)N[C@H]2CCCCNC(=O)[C@H](CC(N)=O)NC(=O)[C@@H](CC(=O)[O-])NC(=O)[C@H](Cc3cnc[nH]3)NC(=O)[C@@H](Cc3ccccc3)NC(=O)[C@H]([C@@H](C)CC)NC(=O)[C@@H](CCCN)NC2=O)[C@@H](C)CC)CS1.[Zn+2]", "note": "[bacitracin-zinc] (10 µM)", "SARS-CoV-2 infection rate": "108%"}
